# Assay results from PubChem BioAssay AID1159580 (chemical genetic matrix, 2015).
# In all, about 5,500 compounds went through this assay and about 2,000 (36%) were called active. Roughly 18% stayed inconclusive and do not appear here. The list shows a part of the results. Values without a mark were called inactive. Rule as the data show it: active = normalized growth mostly below about 0.91 (no sharp cut-off); inconclusive = no clear call, values can overlap the other calls; inactive = mostly above about 0.92.
# Experiment: chemical genetic growth profiling, strain panel (AID 1159580);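 also: tested at 20 µM; growth read once vehicle control cultures reached saturation at 30 °C; 1 = growth at the plate median or of vehicle wells; lower values mean less growth of the strain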
# Settings: S. cerevisiae deletion strains, growth OD
smiles,measurement,setting,value
CC12CCC3C(CC=C4CC(O)CCC43C)C1CCC2=O (centres undefined),normalized growth,"locus YAL013W, strain DEP1, active compounds read low",0.948
same,normalized growth,"locus YAL021C, strain ccr4, active compounds read low",0.838 (active)
same,normalized growth,"locus YAL026C, strain drs2, active compounds read low",0.582 (active)
same,normalized growth,"locus YAL030W, strain snc1, active compounds read low",0.927 (active)
same,normalized growth,"locus YBL061C, strain skt5, active compounds read low",0.936
same,normalized growth,"locus YBR009C, strain hhf1, active compounds read low",0.834 (active)
same,normalized growth,"locus YBR021W, strain FUR4, active compounds read low",0.752 (active)
same,normalized growth,"locus YBR023C, strain chs3, active compounds read low",0.933
same,normalized growth,"locus YBR171W, strain sec66, active compounds read low",0.978
same,normalized growth,"locus YBR229C, strain ROT2, active compounds read low",1.02
same,normalized growth,"locus YBR231C, strain swc5, active compounds read low",0.926
same,normalized growth,"locus YBR279W, strain paf1, active compounds read low",0.876 (active)
same,normalized growth,"locus YCL011C, strain gbp2, active compounds read low",0.886 (active)
same,normalized growth,"locus YCL016C, strain dcc1, active compounds read low",0.9 (active)
same,normalized growth,"locus YCL029C, strain bik1, active compounds read low",0.904 (active)
same,normalized growth,"locus YCL069W, strain vba3, active compounds read low",0.94
same,normalized growth,"locus YCR088W, strain abp1, active compounds read low",1.02
same,normalized growth,"locus YDL005C, strain med2, active compounds read low",0.995
same,normalized growth,"locus YDL035C, strain GPR1, active compounds read low",0.787 (active)
same,normalized growth,"locus YDL040C, strain nat1, active compounds read low",1.02
same,normalized growth,"locus YDL074C, strain BRE1, active compounds read low",0.778 (active)
same,normalized growth,"locus YDL101C, strain DUN1, active compounds read low",0.994
same,normalized growth,"locus YDL134C, strain PPH21, active compounds read low",0.85 (active)
same,normalized growth,"locus YDL185W, strain tfp1, active compounds read low",1.04
same,normalized growth,"locus YDL192W, strain arf1, active compounds read low",0.934
same,normalized growth,"locus YDR001C, strain nth1, active compounds read low",1.03
same,normalized growth,"locus YDR069C, strain doa4, active compounds read low",0.945
same,normalized growth,"locus YDR101C, strain arx1, active compounds read low",0.955
same,normalized growth,"locus YDR137W, strain rgp1, active compounds read low",0.473 (active)
same,normalized growth,"locus YDR159W, strain sac3, active compounds read low",0.916
same,normalized growth,"locus YDR162C, strain NBP2, active compounds read low",0.828 (active)
same,normalized growth,"locus YDR195W, strain ref2",1.54 [resistant] (active)
same,normalized growth,"locus YDR297W, strain sur2, active compounds read low",0.95
same,normalized growth,"locus YDR318W, strain mcm21, active compounds read low",0.886 (active)
same,normalized growth,"locus YDR334W, strain swr1, active compounds read low",1.04
same,normalized growth,"locus YDR335W, strain msn5, active compounds read low",0.961
same,normalized growth,"locus YDR388W, active compounds read low",1.02
same,normalized growth,"locus YDR392W, strain spt3, active compounds read low",0.234 (active)
same,normalized growth,"locus YDR502C, strain sam2, active compounds read low",0.879 (active)
same,normalized growth,"locus YEL003W, strain gim4, active compounds read low",0.88 (active)
same,normalized growth,"locus YEL037C, strain rad23, active compounds read low",1
same,normalized growth,"locus YEL061C, strain CIN8 (second series), active compounds read low",1.01
same,normalized growth,"locus YER015W, strain faa2, active compounds read low",0.869 (active)
same,normalized growth,"locus YER016W, strain bim1, active compounds read low",1.01
same,normalized growth,"locus YER110C, active compounds read low",1.06
same,normalized growth,"locus YER111C, strain swi4, active compounds read low",1.01
same,normalized growth,"locus YER155C, strain BEM2 (second series), active compounds read low",0.84 (active)
same,normalized growth,"locus YER155C, strain BEM2, active compounds read low",1.02
same,normalized growth,"locus YER167W, strain BCK2, active compounds read low",0.929
same,normalized growth,"locus YFR010W, strain ubp6, active compounds read low",0.891 (active)
same,normalized growth,"locus YGL078C, strain dbp3, active compounds read low",0.979
same,normalized growth,"locus YGL086W, strain mad1, active compounds read low",0.888 (active)
same,normalized growth,"locus YGL167C, strain pmr1, active compounds read low",1
same,normalized growth,"locus YGL173C, strain kem1, active compounds read low",0.879 (active)
same,normalized growth,"locus YGL227W, strain vid30, active compounds read low",1.01
same,normalized growth,"locus YGL240W, strain doc1, active compounds read low",0.911
same,normalized growth,"locus YGL248W, strain PDE1, active compounds read low",0.857 (active)
same,normalized growth,"locus YGL253W, strain hxk2, active compounds read low",0.791 (active)
same,normalized growth,"locus YGR078C, strain PAC10, active compounds read low",0.887
same,normalized growth,"locus YGR135W, strain pre9, active compounds read low",0.871 (active)
same,normalized growth,"locus YGR252W, strain gcn5, active compounds read low",0.62 (active)
same,normalized growth,"locus YHR013C, strain ard1, active compounds read low",0.868
same,normalized growth,"locus YHR027C, strain rpn1, active compounds read low",0.895 (active)
same,normalized growth,"locus YHR030C, strain SLT2, active compounds read low",1.03
same,normalized growth,"locus YHR079C, strain IRE1 (second series), active compounds read low",1.02
same,normalized growth,"locus YHR094C, strain hxt1, active compounds read low",1.05
same,normalized growth,"locus YHR129C, strain ARP1, active compounds read low",0.905 (active)
same,normalized growth,"locus YHR142W, strain chs7, active compounds read low",0.768 (active)
same,normalized growth,"locus YHR200W, strain rpn10, active compounds read low",0.93
same,normalized growth,"locus YIL066C, strain RNR3, active compounds read low",0.823 (active)
same,normalized growth,"locus YIL073C, strain SPO22, active compounds read low",0.783
same,normalized growth,"locus YIL125W, strain kgd1, active compounds read low",0.989
same,normalized growth,"locus YIR030C, strain dcg1, active compounds read low",1
same,normalized growth,"locus YJL092W, strain hpr5, active compounds read low",0.948
same,normalized growth,"locus YJL095W, strain BCK1 (second series), active compounds read low",0.825 (active)
same,normalized growth,"locus YJL095W, strain BCK1, active compounds read low",0.655 (active)
same,normalized growth,"locus YJL115W, strain asf1, active compounds read low",0.997
same,normalized growth,"locus YJL129C, strain trk1, active compounds read low",0.801 (active)
same,normalized growth,"locus YJL134W, strain LCB3, active compounds read low",1.03
same,normalized growth,"locus YJL154C, strain vps35, active compounds read low",1.02
same,normalized growth,"locus YJL164C, strain tpk1, active compounds read low",0.845 (active)
same,normalized growth,"locus YJL166W, strain qcr8, active compounds read low",0.813 (active)
same,normalized growth,"locus YJL168C, strain set2, active compounds read low",1.04
same,normalized growth,"locus YJL187C, strain SWE1 (second series), active compounds read low",0.879
